# Compound activity as filed in PubChem BioAssay.
# Sampled rows, rich in hits. Any-hit rate of the full collection: about 0.9%.
# PPARg SRC1 recr = PPARgamma agonists recruiting SRC-1 coactivator, primary screen, biochemical; AID 631, 2007; Peroxisome proliferator-activated receptor gamma (Homo sapiens), P37231; activation, % at 8 µM; PPARgamma-SRC-1 coactivator recruitment biochemical assay; hit rate 0.41% among 200,000; in the data active = activation above about 19%;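 also: 0% = DMSO and 100% = reference agonist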
# Target sequence (P37231 whole entry, looked up): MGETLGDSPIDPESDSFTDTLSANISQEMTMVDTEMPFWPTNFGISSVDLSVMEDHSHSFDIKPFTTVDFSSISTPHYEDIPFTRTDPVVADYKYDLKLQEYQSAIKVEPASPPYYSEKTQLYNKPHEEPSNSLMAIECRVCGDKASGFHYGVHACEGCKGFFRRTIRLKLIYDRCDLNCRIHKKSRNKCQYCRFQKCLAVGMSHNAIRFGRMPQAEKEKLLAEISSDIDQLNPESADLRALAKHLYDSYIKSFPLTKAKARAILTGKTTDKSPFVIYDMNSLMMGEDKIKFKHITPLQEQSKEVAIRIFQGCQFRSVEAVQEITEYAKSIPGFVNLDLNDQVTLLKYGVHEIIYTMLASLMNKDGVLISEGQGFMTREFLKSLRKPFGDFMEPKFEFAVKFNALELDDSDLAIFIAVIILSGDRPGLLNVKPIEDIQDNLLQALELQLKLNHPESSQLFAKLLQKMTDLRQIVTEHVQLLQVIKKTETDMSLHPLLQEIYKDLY
# SRC2 TRFRET art = TR-FRET signal artefacts, primary screen, artefact control for PPARgamma SRC-2 agonist project, biochemical; hit rate 0.4% among 200,000; AID 1049, 2008; TR-FRET ratio at 8 µM; TR-FRET artefact counter-screen; stronger effect = higher value
# SRC3 TRFRET art = TR-FRET detection interference compounds, artefact control for PPARgamma SRC-3 recruitment agonists, biochemical, TR-FRET ratio; TR-FRET ratio at 8 µM; hit rate 0.39% among 99,000; TR-FRET artefact counter-screen, PPARgamma/SRC-3 format; stronger effect = higher value
# PPARg SRC3 recr = PPARgamma agonists recruiting SRC-3 coactivator, primary screen, biochemical; biochemical PPARgamma/SRC-3 coactivator recruitment assay; activation, % at 8 µM; hit rate 0.26% among 200,000; AID 731, 2007; in the data active = activation above about 23%;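 also: 0% = DMSO and 100% = reference agonist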
# PPARg SRC-2 ag = agonists of PPARg-SRC-2 recruitment, primary screen, biochemical, HTS; Peroxisome proliferator-activated receptor gamma (Homo sapiens), P37231; PPARgamma LBD-SRC-2 recruitment; activation, % at 8 µM; hit rate 0.34% among 200,000; in the data active = activation above about 22%;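 also: 0% = vehicle and 100% = reference agonist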
# SRC1 TRFRET art = TR-FRET detection interference compounds, primary screen, artefact control for PPARgamma SRC-1 recruitment agonists, biochemical, TR-FRET emission ratio; TR-FRET detection artefact counter-screen; stronger effect = higher value; TR-FRET ratio at 8 µM; hit rate 0.34% among 99,000; AID 1051, 2008; in the data active = TR-FRET ratio above about 2300
# An asterisk follows results filed as active; · = no result shown. Rule as the data show it, unless noted: active = TR-FRET ratio above about 2000; inactive = the rest.
SMILES,PPARg SRC1 recr,SRC2 TRFRET art,SRC3 TRFRET art,PPARg SRC3 recr,PPARg SRC-2 ag,SRC1 TRFRET art
O=[N+]([O-])c1ccccc1SNc1ccc(Br)cn1,8.9,1598,1583,-1.8,2.9,1988
Cc1ccc(-c2cc(C(=O)NCc3cnn(C)c3C)c3cc(Br)ccc3n2)cc1,13.9,2130*,·,21.8,19.4,·
Cc1c(Cl)cccc1NC(=S)NCCCN(C)C,3.7,1498,1447,-1.1,2.8,1845
O=C(Nc1nc2ccccc2c(=O)[nH]1)c1ccccc1SCc1ccccc1,0.7,1370,2104*,1.7,3.0,1612
O=C(COC(=O)c1ccc(-c2nnc(-c3ccccc3)o2)cc1)c1ccccc1,5.4,2098*,1850,3.4,14.8,2073
O=C(CSc1ccc(-c2ccco2)nn1)NCc1ccccc1Cl,2.8,1506,1557,5.9,6.4,2338*
Cn1cc(CNC(=O)C2c3ccccc3Oc3ccccc32)cn1,3.2,1401,·,-6.2,-11.6,·
O=C(Nc1nc(-c2ccc(S(=O)(=O)N3CCCCCC3)cc2)cs1)c1cccs1,21.8*,2280*,·,0.8,5.7,·
O=C(Nc1nc(-c2nc3ccccc3s2)cs1)C1COc2ccccc2O1 (stereo unspecified),9.0,1973*,1956,9.8,17.4,2597*
O=C(Cc1nc2ccccc2[nH]c1=O)c1ccccc1,22.5*,1531,1680,7.9,4.7,1925
Clc1ccc(-c2nnc3sc(-c4ccc(Br)o4)nn23)cc1,8.4,1593,·,27.8*,10.6,·
N#Cc1cc(C(=O)c2ccccc2OCC(=O)Nc2ccccc2Cl)cn(C2CCCCC2)c1=O,4.5,1657,2092*,1.3,10.9,1593
CCOC(=O)CC(=O)CSc1nc(-c2ccccc2)cc(-c2ccccc2)c1C#N,10.2,2021*,2399*,8.1,11.6,2069
O=C(COc1nncc2ccccc12)NCCC1=CCCCC1,0.9,1596,·,3.8,9.2,·
COc1ccc(CSCC(=O)N/N=C/c2ccc(OCC(=O)NCc3ccco3)cc2)cc1,6.9,1647,·,4.6,-0.7,·
O=C(NCc1ccc2c(c1)OCO2)Nc1ccc2nsnc2c1,11.9,2378*,1791,12.9,66.8*,2198
COc1ccc(C(=O)Nc2cc(-c3nn4c(C)nnc4s3)ccc2C)cc1,3.6,1579,·,5.8,4.9,·
CN(C)S(=O)(=O)c1cccc(NC(=O)c2cc(-c3cccs3)nc3ccccc23)c1,-0.3,2036*,2449*,6.7,-6.4,2272
O=C(Nc1ccc(N2CCCCC2)cc1)c1ccccc1,18.8*,1498,·,7.3,0.3,·
CC(C)CC(=O)NC(=S)NNC(=O)c1ccc(NC(=O)C2CCCCC2)cc1,-1.3,1494,1421,1.4,-0.7,1579
O=C(CCN1C(=O)S/C(=C\c2ccccc2)C1=O)Nc1ccc(S(=O)(=O)Nc2nccs2)cc1,-7.3,1514,·,7.8,1.6,·
COc1ccc(C2=NN(c3nc(-c4ccccc4)c(CC(=O)O)s3)C(c3ccco3)C2)cc1 (stereo unspecified),6.6,1644,2153*,14.2,0.9,2061
CCc1cc2c(=O)c(-c3nc(C)cs3)coc2cc1OC(C)C(=O)NCCO (stereo unspecified),138.3*,2120*,1621,3.4,24.8*,5866*
CCN(CC)CCn1c(NC(=O)c2ccc(Cl)cc2)nc2ccccc21,-4.7,4842*,·,1.1,153.1*,·
Cc1cc(N2CCC(C(=O)NC3CC3)CC2)nc(-c2ccccc2)n1,4.8,1506,·,-7.3,-1.6,·
SMILES,PPARg SRC1 recr,SRC2 TRFRET art,SRC3 TRFRET art,PPARg SRC3 recr,PPARg SRC-2 ag,SRC1 TRFRET art
Cc1ccccc1OCC(=O)Nc1sc(C(=O)Nc2cccc(C)c2C)c(C)c1C#N,23.7*,1740,·,5.2,5.0,·
N#CCc1nc2c3c4c(sc3ncn2n1)CCCC4,4.7,1588,·,2.4,8.8,·
CCn1c(SCC(=O)Nc2ccc(Cl)cc2)nc2nc3c(cc2c1=O)CCCC3,0.0,2837*,1898,3.9,68.0*,1677
COc1ccc(-c2csc(NC(=O)c3ccc(OCC(=O)N4CCOCC4)c(OC)c3)n2)cc1,1.7,1475,1672,-1.9,5.6,1797
Cn1c(=O)cc(SCC(=O)NCCC2=CCCCC2)c2ccc(Cl)cc21,-4.3,1438,1608,0.1,-6.3,1403
N#Cc1c(SCC(N)=O)nc2c(c1-c1ccc(OCc3ccccc3)cc1)CCCC2,63.1*,1578,·,70.6*,8.9,·
O=C(N/C(=C/c1ccc(Br)cc1)C(=O)N1CCCC1)c1cccs1,0.2,1549,1282,-0.2,-8.2,1915
COc1ccc(C(=O)CSc2nnc(-c3ccc(S(=O)(=O)N4CCOCC4)cc3)o2)cc1,24.9*,1617,·,-8.2,-3.3,·
CCOC(=O)CCS(=O)(=O)c1nc(-c2ccccc2)cc(C(F)(F)F)n1,15.4,1475,·,12.7,15.1,·
O=C(NC1CCCCC1)C(c1ccccc1F)N(Cc1ccco1)C(=O)Cn1nnc2ccccc21 (stereo unspecified),0.2,1467,·,-0.2,3.4,·
CC1=C(C(=O)Nc2ccc(F)c(F)c2)C(c2cccs2)NC(=S)N1 (stereo unspecified),16.7,1973*,1907,8.2,16.1,2450*
C(=N\Nc1nc2ccccc2[nH]1)/c1ccncc1,15.8,1937,1586,9.3,11.2,1761
CSCc1nnc(NC(=O)c2ccc(S(=O)(=O)N(CC(C)C)CC(C)C)cc2)o1,-3.4,1470,·,-4.8,-3.5,·
Cc1ccc2nc(-c3ccc(SCC(=O)N4CCc5ccccc54)nc3)[nH]c2c1,5.8,1365,2738*,2.5,-2.4,1724
O=C(CCCCCn1c(=S)[nH]c2cc3c(cc2c1=O)OCO3)N1CCN(Cc2ccccc2)CC1,5.3,1588,·,10.7,12.3,·
O=C(CSc1nc2nc3c(cc2c(=O)n1-c1ccccc1)CCCC3)Nc1cccc2ccccc12,2.8,2372*,2727*,-1.8,12.1,2437*
Cc1ccc(CSC2=Nc3ccccc3C3=NC(=O)CN23)cc1,-6.6,1488,1397,4.9,-2.8,1885
Cc1nc2ccc(-c3nc4ccc(N)cc4[nH]3)cc2[nH]1,19.7,1684,2163*,11.5,13.4,2025
O=C(c1cc(-c2cccs2)nc2ccccc12)N1CCN(S(=O)(=O)c2cccc(F)c2)CC1,11.3,2309*,·,16.9,11.1,·
CN(CC1CCCO1)S(=O)(=O)c1ccc(C(=O)Nc2nc3cc4c(cc3s2)OCO4)cc1 (stereo unspecified),8.9,1631,·,3.8,23.2*,·
CC(C)NC(=O)NC(=O)COC(=O)c1ccccc1F,0.4,1407,1341,2.9,7.5,1701
CCc1cc2c(=O)c(-c3nc(C)cs3)c(CCCC(=O)O)oc2cc1O,4.1,1611,1707,4.3,2.3,1835
Cc1ccc(C(=O)CC2(O)C(=O)N(C)c3ccccc32)o1 (stereo unspecified),8.5,1559,·,4.9,12.5,·
